In the supplement of paper PMC10646978:
± gives the standard deviation.

Key:
Conditions in all cases: modulator concentration 10 µM
[1] = system: RAW-Dual (murine macrophage reporter line); assay: NF-kB reporter (SEAP) activity fold change vs agonist alone; higher = enhanced NF-kB activity
Method in brief: (§1)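 In 384-well plates holding 50 000 RAW-Dual murine macrophage reporter cells per well, compound at 10 μM final was pre-incubated for 1 hour at 37 °C, after which a PRR agonist was added overnight. Supernatant SEAP read with QUANTI-Blue at 620 nm absorbance reported NF-κB, and Lucia luciferase read with QUANTI-Luc luminescence reported IRF. Fold change values come from dividing each reporter signal by the mean of agonist-only control wells on the same plate, averaged over replicate plates with propagated errors.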

[2] = system: RAW-Dual (murine macrophage reporter line); assay: IRF reporter (Lucia luciferase) activity fold change vs agonist alone; higher = enhanced IRF activity
Method in brief: as §1

[3] = system: RAW-Dual (murine macrophage reporter line); assay: viability score (confluency relative to resting cells, overnight) (fraction); higher = more viable, active = viable (0.7 or more)
Method in brief: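 RAW-Dual macrophages in 384-well plates were treated overnight with compound at 10 μM final. IncuCyte imaging recorded confluency, and IncuCyte software built two confluency masks across every imaged well. The viability score expresses confluency relative to resting cells and was judged against a cutoff, which a compound met only if both masks exceeded 70% of resting cells.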

[4] = agonist: CpG ODN 1826 0.5 ug/mL

Row | SMILES | NF-kB reporter [1, 4] | NF-kB reporter ([1]; agonist: LPS 0.1 ug/mL) | NF-kB reporter ([1]; agonist: MPLA […]) | IRF reporter ([2]; agonist: 3'3'-cGAMP 10 ug/mL) | IRF reporter ([2]; agonist: LPS 0.1 ug/mL) | IRF reporter ([2]; agonist: MPLA […]) | viability score [3]
1 | Nc1ccccc1S(N)(=O)=O [Prestw-913] | 0.95 ± 0.19 | 1.07 ± 0.13 | 1.04 ± 0.092 | 0.943 ± 0.062 | 0.991 ± 0.23 | 1.1 ± 0.2 | 0.995 (active)
2 | CCN(CC)c1ccc2cc(-c3nnc(NCc4ccc(F)cc4)s3)c(=O)oc2c1 | 1.08 ± 0.085 | 0.955 ± 0.059 | 0.906 ± 0.055 | 0.941 ± 0.035 | 1.08 ± 0.13 | 0.981 ± 0.085 | 1.01 (active)
3 | COC(=O)C(NC(=O)C(C)(C)C)C12CC3CC(CC(C3)C1)C2 (centres undefined) | 0.96 ± 0.075 | 0.892 ± 0.067 | 0.934 ± 0.094 | 1.06 ± 0.058 | 1.38 ± 0.23 | 1.49 ± 0.3 | 1.02 (active)
4 | CCOC(=O)Nc1nc(C)c(C(C)=O)s1 | 0.763 ± 0.059 | 0.872 ± 0.046 | 1.12 ± 0.098 | 0.996 ± 0.058 | 1.35 ± 0.081 | 1.44 ± 0.14 | 1.02 (active)
5 | CC(C)COc1ccc(CNC(=O)N(Cc2ccc(F)cc2)C2CCN(C)CC2)cc1.CC(C)COc1ccc(CNC(=O)N(Cc2ccc(F)cc2)C2CCN(C)CC2)cc1.O=C(O)[C@H](O)[C@@H](O)C(=O)O | 0.136 ± 0.016 | 0.384 ± 0.16 | 0.129 ± 0.012 | 0.0542 ± 0.025 | 0.528 ± 0.31 | 0.03 ± 0.0028 | 0.0597 (inactive)
6 | COc1ccc(-n2cnc3cc(NC(C)=O)ccc32)cc1 | 0.978 ± 0.18 | 0.973 ± 0.089 | 0.885 ± 0.07 | 0.861 ± 0.025 | 1.19 ± 0.15 | 1.14 ± 0.12 | 1.01 (active)
7 | Cc1ncn(CC(=O)N2CC(Oc3cccc(C(F)(F)F)n3)C2)c(=O)c1C | 0.986 ± 0.059 | 1.09 ± 0.086 | 0.9 ± 0.08 | 0.83 ± 0.12 | 1.21 ± 0.086 | 1.25 ± 0.097 | 1 (active)
8 | O=C1c2ccccc2C(=O)C1c1ccncc1 | 0.885 ± 0.066 | 1.03 ± 0.059 | 0.944 ± 0.029 | 0.757 ± 0.046 | 0.924 ± 0.1 | 0.799 ± 0.068 | 0.994 (active)
9 | Cc1ccn2c(-c3csc(NCc4ccccc4)n3)c(C)nc2c1 | 0.787 ± 0.061 | 1.03 ± 0.048 | 1.19 ± 0.15 | 0.442 ± 0.05 | 1.38 ± 0.082 | 1.46 ± 0.12 | 1.01 (active)
10 | COC(=O)c1c(NC(=O)C2CCCCC2)sc2c1CC(C)(C)NC2(C)C | 1.12 ± 0.095 | 1.24 ± 0.1 | 1.47 ± 0.16 | 0.764 ± 0.08 | 1.06 ± 0.1 | 1.82 ± 0.38 | 0.419 (inactive)
11 | CN(C(=O)c1cncc(F)c1)C1CN(c2ccc3nnc(C4CC4)n3n2)C1 | 0.937 ± 0.055 | 0.988 ± 0.078 | 0.83 ± 0.082 | 0.956 ± 0.087 | 0.991 ± 0.14 | 0.859 ± 0.4 | 1 (active)
12 | COc1nn(C)cc1C(=O)Nc1ccc(C(=O)NCCN2CCOCC2)cc1 | 1.02 ± 0.052 | 1.03 ± 0.083 | 0.893 ± 0.042 | 0.979 ± 0.049 | 1.28 ± 0.096 | 1.13 ± 0.23 | 0.994 (active)
13 | COc1cc2c(cc1OC)C(=O)NC1(CCCC1)C2 | 1.24 ± 0.095 | 0.958 ± 0.073 | 0.959 ± 0.092 | 0.819 ± 0.05 | 0.872 ± 0.11 | 0.911 ± 0.17 | 1.02 (active)
14 | COC(=O)C1=CN(CC2CCCO2)C=C(C(=O)OC)C1c1ccc(F)cc1 (centres undefined) | 1.06 ± 0.065 | 0.875 ± 0.069 | 1.22 ± 0.063 | 0.886 ± 0.062 | 0.95 ± 0.046 | 0.961 ± 0.13 | 0.996 (active)
15 | CCOC(=O)N1CCN(C(=O)CSc2nnc(-c3cccc(Cl)c3)o2)CC1 | 0.846 ± 0.18 | 0.96 ± 0.065 | 0.974 ± 0.057 | 0.769 ± 0.03 | 1.29 ± 0.1 | 1.04 ± 0.11 | 0.95 (active)
16 | CSCCC(NC(C)=O)C(=O)NC1CCN(c2nc(C)nc3c2CCCC3)CC1 (centres undefined) | 0.836 ± 0.061 | 1.06 ± 0.086 | 0.896 ± 0.048 | 0.957 ± 0.073 | 1.29 ± 0.18 | 1.17 ± 0.16 | 0.999 (active)
17 | CCC(C)C(=O)OC1CC(C)C=C2C=CC(C)C(CCC3CC(O)CC(=O)O3)C21 (centres undefined) | 1.33 ± 0.32 | 1 ± 0.061 | 1.06 ± 0.13 | 0.919 ± 0.031 | 1.19 ± 0.19 | 1.1 ± 0.16 | 1 (active)
18 | COc1ccc(NC(=O)CN(c2ccc(C)c(C)c2)S(C)(=O)=O)cc1Cl | 0.912 ± 0.096 | 1.14 ± 0.12 | 0.886 ± 0.032 | 0.857 ± 0.14 | 0.973 ± 0.045 | 0.858 ± 0.079 | 1 (active)
19 | O=C(Cc1ccc([N+](=O)[O-])cc1)NN=Cc1cccnc1 | 1.05 ± 0.083 | 1.02 ± 0.074 | 0.972 ± 0.041 | 0.86 ± 0.066 | 1.09 ± 0.053 | 1.03 ± 0.14 | 1 (active)
20 | O=C(c1ccc(F)cc1)N(C1CCCCC1)C1CCCCC1 | 0.68 ± 0.053 | 0.921 ± 0.067 | 1.07 ± 0.1 | 0.959 ± 0.033 | 1.28 ± 0.14 | 1.4 ± 0.22 | 1.02 (active)
21 | CN(C)CCCN(C(=O)Cc1ccc(F)cc1)c1nc2ccc(Cl)cc2s1.Cl | 0.447 ± 0.029 | 0.503 ± 0.079 | 1.08 ± 0.1 | 0.799 ± 0.035 | 0.714 ± 0.066 | 2.19 ± 0.47 | 0.0615 (inactive)
22 | O=C(c1cc2ccccc2o1)N1CC(N2C(=O)CCC2=O)C1 | 0.894 ± 0.054 | 0.957 ± 0.076 | 1.05 ± 0.066 | 1.03 ± 0.055 | 1.32 ± 0.26 | 1.44 ± 0.38 | 0.985 (active)
23 | CNCC[C@@H](Oc1cccc2ccccc12)c1cccs1 [Prestw-1708] | 0.661 ± 0.054 | 0.98 ± 0.073 | 1.18 ± 0.19 | 1.19 ± 0.076 | 1.11 ± 0.16 | 1.16 ± 0.28 | 0.384 (inactive)
24 | c1ccc(CSc2nnc(-c3ccncc3)o2)cc1 | 1.08 ± 0.075 | 1.18 ± 0.073 | 1.44 ± 0.13 | 0.379 ± 0.017 | 0.65 ± 0.056 | 0.501 ± 0.068 | 0.988 (active)
25 | CC(=O)Oc1ccc(C(=O)Nc2ccccc2Br)cc1 | 0.856 ± 0.068 | 1.01 ± 0.092 | 0.877 ± 0.066 | 0.953 ± 0.049 | 1.08 ± 0.2 | 0.904 ± 0.26 | 0.992 (active)
26 | Cc1cc2nc3sc(=Cc4ccccc4OCc4ccc(Cl)cc4Cl)c(=O)n3c2cc1C | 0.975 ± 0.088 | 1.07 ± 0.069 | 0.962 ± 0.072 | 0.99 ± 0.034 | 1.47 ± 0.18 | 1.14 ± 0.12 | 0.999 (active)
27 | CCS(=O)(=O)N1CC(CC#N)(n2cc(-c3ncnc4[nH]ccc34)cn2)C1 | 0.943 ± 0.099 | 1.13 ± 0.091 | 2.88 ± 0.17 | 0.189 ± 0.016 | 0.338 ± 0.035 | 0.517 ± 0.07 | 0.506 (inactive)
